± gives the standard deviation.
Key:
Details in all cases: modulator concentration 10 µM
[1] = test system: RAW-Dual (murine macrophage reporter line); test: NF-kB reporter (SEAP) activity fold change vs agonist alone; higher = enhanced NF-kB activity
In short: (§1)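 Overnight stimulation with a PRR agonist followed pre-incubation for 1 hour at 37 °C with compound at 10 μM final. This was done in RAW-Dual murine macrophage reporter cells seeded at 50 000 per well in 384-well plates. NF-κB (SEAP, QUANTI-Blue absorbance at 620 nm) and IRF (Lucia luciferase, QUANTI-Luc luminescence) were read from the supernatant. Each reporter's fold change relative to the mean agonist-only control on the same plate was averaged over replicate plates.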

[2] = test system: RAW-Dual (murine macrophage reporter line); test: IRF reporter (Lucia luciferase) activity fold change vs agonist alone; higher = enhanced IRF activity
In short: as §1

[3] = test system: RAW-Dual (murine macrophage reporter line); test: viability score (confluency relative to resting cells, overnight) (fraction); higher = more viable, active = viable (0.7 or more)
In short: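 RAW-Dual macrophages in 384-well plates were treated overnight with compound at 10 μM final. IncuCyte imaging recorded confluency, and IncuCyte software built two confluency masks across every imaged well. The viability score expresses confluency relative to resting cells and was judged against a cutoff, which a compound met only if both masks exceeded 70% of resting cells.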

[4] = agonist: CpG ODN 1826 0.5 ug/mL

| Structure (SMILES) | NF-kB reporter [1, 4] | NF-kB reporter ([1]; agonist: LPS 0.1 ug/mL) | NF-kB reporter ([1]; agonist: MPLA […]) | IRF reporter ([2]; agonist: 3'3'-cGAMP 10 ug/mL) | IRF reporter ([2]; agonist: LPS 0.1 ug/mL) | IRF reporter ([2]; agonist: MPLA […]) | viability score [3] |
| --- | --- | --- | --- | --- | --- | --- | --- |
| COc1ccnc(CS(=O)c2nc3ccc(OC(F)F)cc3[nH]2)c1OC (centres undefined) | 1.18 ± 0.16 | 0.901 ± 0.1 | 0.879 ± 0.053 | 0.901 ± 0.056 | 1.07 ± 0.11 | 1.15 ± 0.15 | 0.999 (active) |
| NC(=O)COc1ccc(Nc2nnc(-c3ccccc3)c3ccccc23)cc1 | 0.782 ± 0.083 | 0.806 ± 0.051 | 1.08 ± 0.093 | 0.747 ± 0.034 | 1.19 ± 0.069 | 1.23 ± 0.14 | 1.01 (active) |
| Cc1ccc(OCCOc2ncnc3ccccc23)c(Cl)c1 | 1.02 ± 0.11 | 1.02 ± 0.078 | 1.23 ± 0.049 | 0.916 ± 0.094 | 1 ± 0.12 | 0.875 ± 0.18 | 1 (active) |
| CC(C)(O)c1ccccc1CC[C@@H](SCC1(CC(=O)O)CC1)c1cccc(/C=C/c2ccc3ccc(Cl)cc3n2)c1 [Prestw-1189] | 1.1 ± 0.084 | 0.765 ± 0.056 | 1.04 ± 0.098 | 1.05 ± 0.048 | 1.27 ± 0.16 | 1.41 ± 0.34 | 0.881 (active) |
| COc1ccc(NC(=O)CCn2nc(C)nc2C)cc1 | 1.04 ± 0.099 | 1.07 ± 0.085 | 0.963 ± 0.12 | 0.961 ± 0.049 | 1.09 ± 0.068 | 1.01 ± 0.12 | 1 (active) |
| COC1(c2ccc(Cl)cc2)OC(=O)c2ccccc21 (centres undefined) | 0.805 ± 0.1 | 0.974 ± 0.052 | 1.07 ± 0.093 | 0.9 ± 0.052 | 1.06 ± 0.073 | 1.13 ± 0.16 | 0.992 (active) |
| COc1ccc(C2Nc3ccccc3-c3nnc(SCc4ccc(C)cc4)nc3O2)cc1C (centres undefined) | 0.964 ± 0.079 | 1.07 ± 0.086 | 0.919 ± 0.04 | 0.961 ± 0.13 | 0.992 ± 0.041 | 1.06 ± 0.15 | 1 (active) |
| Cc1ccc2[nH]c3nc(C)cc(C)c3c(=O)c2c1 | 0.967 ± 0.16 | 1.08 ± 0.091 | 0.993 ± 0.12 | 1.01 ± 0.052 | 1.25 ± 0.25 | 1.31 ± 0.21 | 0.704 (active) |
| Cl.Cl.OCCOCCN1CCN(C(c2ccccc2)c2ccc(Cl)cc2)CC1 (centres undefined) | 1.21 ± 0.051 | 1.51 ± 0.12 | 2.68 ± 0.22 | 0.726 ± 0.034 | 1.27 ± 0.25 | 1.45 ± 0.37 | 0.965 (active) |
| Cc1ccc2oc(-c3cccc(NC(=O)C(C)C)c3C)nc2c1 | 0.792 ± 0.062 | 0.908 ± 0.068 | 0.972 ± 0.094 | 0.848 ± 0.04 | 1.16 ± 0.068 | 1.33 ± 0.13 | 1.01 (active) |
| CC1=C(C(=O)N2CCOCC2)C(c2cccs2)NC(=O)N1 (centres undefined) | 1.12 ± 0.18 | 0.973 ± 0.1 | 0.965 ± 0.076 | 0.933 ± 0.047 | 1.07 ± 0.11 | 1.17 ± 0.14 | 0.986 (active) |
| COc1cc(NC(=O)NCc2nc(C)cc(N3CCOCC3)n2)cc(OC)c1 | 1.33 ± 0.32 | 1.04 ± 0.053 | 1.07 ± 0.11 | 0.886 ± 0.031 | 1.15 ± 0.14 | 1.09 ± 0.11 | 0.982 (active) |
| S=C(NCCN1CCCCC1)NCc1ccccc1 | 0.962 ± 0.14 | 1 ± 0.055 | 0.99 ± 0.12 | 1.01 ± 0.035 | 1.33 ± 0.14 | 1.22 ± 0.12 | 1.01 (active) |
| Cc1ccc(C2C=C(c3ccccc3)Nc3ncnn32)cc1 (centres undefined) | 0.956 ± 0.089 | 1.07 ± 0.12 | 0.893 ± 0.064 | 1.1 ± 0.056 | 1.13 ± 0.11 | 1.23 ± 0.35 | 0.982 (active) |
| O=C(O)c1cccnc1C(=O)O | 1.03 ± 0.087 | 1.04 ± 0.07 | 0.971 ± 0.022 | 0.941 ± 0.052 | 0.981 ± 0.12 | 0.867 ± 0.07 | 1 (active) |
| O=S(=O)(Oc1cccc2ccccc12)c1ccc(F)cc1 | 0.832 ± 0.1 | 0.926 ± 0.096 | 1.12 ± 0.1 | 0.789 ± 0.036 | 1.06 ± 0.064 | 1.12 ± 0.096 | 0.999 (active) |
| O=C(NC1CCCCCC1)c1ccc([N+](=O)[O-])cc1Cl | 1.1 ± 0.084 | 0.94 ± 0.07 | 0.919 ± 0.1 | 0.804 ± 0.035 | 1.08 ± 0.14 | 1.08 ± 0.13 | 0.983 (active) |
| COc1ccccc1C(=O)Nc1ccc(-c2nc3cc(C)ccc3o2)cc1 | 0.794 ± 0.063 | 0.996 ± 0.051 | 1.12 ± 0.11 | 0.803 ± 0.039 | 1.55 ± 0.11 | 1.62 ± 0.14 | 0.975 (active) |
| CCC(C)C(=O)OC1CC(C)C=C2C=CC(C)C(CCC3CC(O)CC(=O)O3)C21 (centres undefined) | 1.33 ± 0.32 | 1 ± 0.061 | 1.06 ± 0.13 | 0.919 ± 0.031 | 1.19 ± 0.19 | 1.1 ± 0.16 | 1 (active) |
| COc1ccc2cc(Br)ccc2c1CC(N)=O | 1.09 ± 0.086 | 1.07 ± 0.12 | 1.04 ± 0.046 | 0.89 ± 0.13 | 1.07 ± 0.072 | 0.961 ± 0.14 | 0.968 (active) |
| Cc1ccc(O)c(C2=NOC(O)(C(F)(F)F)C2)c1 (centres undefined) | 1.05 ± 0.065 | 0.955 ± 0.074 | 0.919 ± 0.054 | 0.975 ± 0.037 | 1.43 ± 0.24 | 1.04 ± 0.093 | 0.339 (inactive) |
| COc1c(C)c2c(c(O)c1C/C=C(\C)CCC(=O)OCCN1CCOCC1)C(=O)OC2 | 0.66 ± 0.12 | 0.222 ± 0.02 | 0.517 ± 0.047 | 0.608 ± 0.049 | 1.28 ± 0.13 | 1.24 ± 0.13 | 0.813 (active) |
| C[C@H](N[C@@H](CCc1ccccc1)C(=O)O)C(=O)N1CCC[C@H]1C(=O)O.O.O | 1.15 ± 0.086 | 1.09 ± 0.16 | 1.03 ± 0.073 | 1.17 ± 0.31 | 0.953 ± 0.057 | 0.906 ± 0.077 | 0.993 (active) |
| CCCCc1oc2ccccc2c1C(=O)c1cc(I)c(OCCN(CC)CC)c(I)c1.Cl | 0.471 ± 0.038 | 0.988 ± 0.12 | 1.83 ± 0.34 | 0.55 ± 0.033 | 1.6 ± 0.12 | 1.77 ± 0.15 | 1 (active) |
| C[C@@H](O)[C@H]1C(=O)N2C(C(=O)O)=C(SCCNC=N)C[C@H]12.O | 0.988 ± 0.074 | 1.01 ± 0.049 | 0.981 ± 0.034 | 0.897 ± 0.086 | 1.04 ± 0.089 | 1.25 ± 0.14 | 0.999 (active) |
| COc1ccc(C2SCc3cc(C)c(C)cc3CS2)cc1OC | 0.831 ± 0.11 | 0.826 ± 0.069 | 1.1 ± 0.1 | 0.965 ± 0.045 | 1.4 ± 0.087 | 1.64 ± 0.14 | 1.01 (active) |
| CN(C)C/C=C/C(=O)Nc1cc2c(Nc3ccc(F)c(Cl)c3)ncnc2cc1O[C@H]1CCOC1.O=C(O)/C=C\C(=O)O.O=C(O)/C=C\C(=O)O | 0.365 ± 0.017 | 0.661 ± 0.089 | 0.613 ± 0.034 | 0.418 ± 0.026 | 0.795 ± 0.17 | 0.855 ± 0.3 | 0.999 (active) |
